# Data as given in PubChem BioAssay (EPA / NIEHS).
# Calls of active or inactive are those of the source. Rule for the calls: active = hit-call score of the fitted dose curve at least 0.9, where 1 is the maximum; inactive = score below 0.9.
# Key:
# [1] = read-out: Urokinase-type plasminogen activator receptor (uPAR), PLAUR (gene 5329); assay: BSK_4H_uPAR: BioMAP Diversity Plus: 4H Assay for Urokinase-type plasminogen activator receptor (uPAR) Biomarker Activity (AID 2283030); settings: primary human endothelial cells (HUVEC); actives raise or lower the signal
# In short: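 HUVEC, 24 h post-dose; uPAR by ELISA; bidirectional fit vs DMSO baseline.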
# [2] = read-out: Vascular endothelial growth factor receptor 2 (Homo sapiens) (UniProt P35968); assay: BSK_4H_VEGFRII: BioMAP Diversity Plus: 4H Assay for Vascular endothelial growth factor receptor 2 (VEGFR2) Biomarker Activity (AID 2283031); settings: primary human endothelial cells (HUVEC); actives raise or lower the signal
# In short: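 HUVEC (human primary), 4H system; 24 h post-dose; VEGFRII by ELISA; bidirectional curve fit vs DMSO baseline; gain or loss of signal scored.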
# [3] = read-out: Vascular cell adhesion molecule 1 (VCAM1), VCAM1 (gene 7412); assay: BSK_4H_VCAM1: BioMAP Diversity Plus: 4H Assay for Vascular cell adhesion molecule 1 (VCAM1) Biomarker Activity (AID 2283033); settings: primary human endothelial cells (HUVEC); actives raise or lower the signal;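 note: cell-surface VCAM-1 protein measured by ELISA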
# In short: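 VCAM-1 ELISA read 24 h after chemical dosing of HUVEC in the BioMAP 4H system, with gain or loss of signal fitted relative to DMSO. Parallel SRB staining (560 nm) checked overt cytotoxicity.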
# [4] = read-out: Transforming growth factor beta 1 (TGFb1), TGFB1 (gene 7040); assay: BSK_BE3C_TGFb1: BioMAP Diversity Plus: BE3C Assay for Transforming growth factor beta 1 (TGFb1) Biomarker Activity (AID 2283036;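 note: TGF-b1 protein level measured by ELISA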); settings: primary human bronchial epithelial cells; actives raise or lower the signal
# In short: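 ELISA readout of TGF-b1 from human lung bronchial epithelial primary cells, taken 24 h post-treatment. Gain or loss of signal fitted relative to DMSO baseline, with parallel SRB staining for overt cytotoxicity.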
# [5] = read-out: Plasminogen activator inhibitor-1 (PAI1), SERPINE1 (gene 5054); assay: BSK_BE3C_PAI1: BioMAP Diversity Plus: BE3C Assay for Plasminogen activator inhibitor-1 (PAI1) Biomarker Activity (AID 2283037); settings: primary human bronchial epithelial cells; actives raise or lower the signal
# In short: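 PAI-1 was measured by ELISA in human primary bronchial epithelial cultures 24 h after chemical dosing, with cytotoxicity checked by SRB total-protein staining in parallel cultures. Activity was fitted in both directions relative to DMSO.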
# [6] = read-out: Urokinase-type plasminogen activator receptor (uPAR), PLAUR (gene 5329); assay: BSK_BE3C_uPAR: BioMAP Diversity Plus: BE3C Assay for Urokinase-type plasminogen activator receptor (uPAR) Biomarker Activity (AID 2283039); settings: primary human bronchial epithelial cells; actives raise or lower the signal;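 for outcome: cells exposed to compound for one day before measurement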
# In short: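 uPAR levels were measured by ELISA after 24 h compound treatment of primary human bronchial epithelial cells, fitted in both directions relative to DMSO. Parallel SRB staining served as the cytotoxicity read-out.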
# [7] = read-out: Interleukin-6 (IL6), IL6 (gene 3569); assay: BSK_CASM3C_IL6: BioMAP Diversity Plus: CASM3C Assay for Interleukin-6 (IL6) Biomarker Activity for (AID 2283040); settings: primary human coronary artery smooth muscle cells; actives raise or lower the signal
# [8] = read-out: Tissue plasminogen activator (tPA), PLAT (gene 5327); assay: BSK_BE3C_tPA: BioMAP Diversity Plus: BE3C Assay for Tissue plasminogen activator (tPA) Biomarker Activity (AID 2283041); settings: primary human bronchial epithelial cells; actives raise or lower the signal;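 note: tPA level quantified by ELISA one day after compound addition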
# In short: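 tPA measured by ELISA 24 h after dosing human primary bronchial epithelial cells (BE3C system). Changes in either direction were fitted against DMSO. Parallel cultures were stained with SRB to flag overt cytotoxicity.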
# [9] = read-out: Interleukin-8 (IL8), CXCL8 (gene 3576); assay: BSK_CASM3C_IL8: BioMAP Diversity Plus: CASM3C Assay for Interleukin-8 (IL8) Biomarker Activity (AID 2283042); settings: primary human coronary artery smooth muscle cells; actives raise or lower the signal;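 note: IL-8 protein level quantified by ELISA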
# [10] = read-out: Human Leukocyte Antigen - DR isotype (HLADR), HLA-DRA (gene 3122); assay: BSK_CASM3C_HLADR: BioMAP Diversity Plus: CASM3C Assay for Human Leukocyte Antigen - DR isotype (HLADR) Biomarker Activity (AID 2283043); settings: primary human coronary artery smooth muscle cells; actives raise or lower the signal;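 note: cell-surface HLA-DR protein level quantified by ELISA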
# [11] = read-out: Macrophage colony-stimulating factor (MCSF), CSF1 (gene 1435); assay: BSK_CASM3C_MCSF: BioMAP Diversity Plus: CASM3C Assay for Macrophage colony-stimulating factor (MCSF) Biomarker Activity (AID 2283044); settings: primary human coronary artery smooth muscle cells; actives raise or lower the signal;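 note: M-CSF protein amount quantified by ELISA after 24 h exposure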
# [12] = read-out: Low-density lipoprotein receptor (LDLR), LDLR (gene 3949); assay: BSK_CASM3C_LDLR: BioMAP Diversity Plus: CASM3C Assay for Low-density lipoprotein receptor (LDLR) Biomarker Activity (AID 2283045); settings: primary human coronary artery smooth muscle cells; actives raise or lower the signal;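 note: LDLR protein level on the cell surface quantified by ELISA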
# [13] = read-out: Monocyte Chemoattractant Protein-1 (MCP1), CCL2 (gene 6347); assay: BSK_CASM3C_MCP1: BioMAP Diversity Plus: CASM3C Assay for Monocyte Chemoattractant Protein-1 (MCP1) Biomarker Activity (AID 2283046); settings: primary human coronary artery smooth muscle cells; actives raise or lower the signal;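 note: MCP-1 level quantified by ELISA 24 h after dosing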
# [14] = BSK_CASM3C_Proliferation: Cell Proliferation Assessment in the BioMAP Diversity Plus: CASM3C Assay (AID 2283047); settings: primary human coronary artery smooth muscle cells;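 note: sulforhodamine B total protein stain as relative cell number at 560 nm; sub-confluent cells exposed 48 h before staining; fitted both ways against DMSO so gain or loss of cell number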
# [15] = read-out: Monokine induced gamma interferon (MIG), CXCL9 (gene 4283); assay: BSK_CASM3C_MIG: BioMAP Diversity Plus: CASM3C Assay for Monokine induced gamma interferon (MIG) Biomarker Activity (AID 2283048); settings: primary human coronary artery smooth muscle cells; actives raise or lower the signal;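 note: MIG protein level measured by ELISA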
# [16] = read-out: serum amyloid A (SAA), SAA1 (gene 6288); assay: BSK_CASM3C_SAA: BioMAP Diversity Plus: CASM3C Assay for serum amyloid A (SAA) Biomarker Activity (AID 2283049); settings: primary human coronary artery smooth muscle cells; actives raise or lower the signal;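 note: SAA protein level quantified by ELISA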
# [17] = read-out: Monokine induced gamma interferon (MIG), CXCL9 (gene 4283); assay: BSK_BE3C_MIG: BioMAP Diversity Plus: BE3C Assay for Monokine induced gamma interferon (MIG) Biomarker Activity (AID 2283035); settings: primary human bronchial epithelial cells; actives raise or lower the signal
# In short: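 ELISA quantified MIG after 24 h exposure of primary bronchial epithelial cultures, analysed in both directions relative to DMSO. Cytotoxicity tracked in parallel cultures by sulforhodamine B staining.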
# [18] = read-out: urokinase plasminogen activator (uPA), PLAU (gene 5328); assay: BSK_BE3C_uPA: BioMAP Diversity Plus: BE3C Assay for urokinase plasminogen activator (uPA) Biomarker Activity (AID 2283038); settings: primary human bronchial epithelial cells; actives raise or lower the signal;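 note: uPA protein level quantified by ELISA in cell cultures; uPA read one day after compound addition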
# In short: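 ELISA read-out of uPA in human lung primary bronchial epithelial cultures, 24 h post-dosing. Gain or loss of signal fitted bidirectionally relative to DMSO baseline; cytotoxicity checked in parallel cultures via SRB total protein stain.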
# [19] = read-out: Interferon-gamma inducible Protein 10 (IP10), CXCL10 (gene 3627); assay: BSK_BE3C_IP10: BioMAP Diversity Plus: BE3C Assay for Interferon-gamma inducible Protein 10 (IP10) Biomarker Activity (AID 2283034); settings: primary human bronchial epithelial cells; actives raise or lower the signal
# In short: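 IP-10 quantified by ELISA in human primary bronchial epithelial cell cultures at 24 hours post-dosing. Gain or loss of signal fitted relative to DMSO; parallel SRB staining assessed overt cytotoxicity.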
compound,measurement,setting,value
COP(=O)(OC)SCn1c(=O)oc2cc(Cl)cnc21,outcome,[1],inactive
same,outcome,[2],inactive
same,outcome,[3],inactive
same,outcome,[4],inactive
same,outcome,[5],inactive
same,outcome,[6],inactive
same,outcome,[7],inactive
same,outcome,[8],inactive
same,outcome,[9],inactive
same,outcome,[10],inactive
same,AC50,[11],9.42 µM (active)
same,outcome,[12],inactive
same,AC50,[13],20 µM (active)
same,AC50,[14],21.5 µM (active)
same,AC50,[15],38.8 µM (active)
same,outcome,[16],inactive
CN(C)NC(=O)CCC(=O)O,outcome,[1],inactive
same,outcome,[2],inactive
same,outcome,[3],inactive
same,outcome,[17],inactive
same,outcome,[4],inactive
same,outcome,[5],inactive
same,outcome,[6],inactive
same,outcome,[7],inactive
same,outcome,[8],inactive
same,outcome,[9],inactive
same,outcome,[10],inactive
same,outcome,[11],inactive
same,outcome,[12],inactive
same,outcome,[13],inactive
same,outcome,[14],inactive
same,outcome,[15],inactive
same,outcome,[16],inactive
CC(C1CC1)C(O)(Cn1cncn1)c1ccc(Cl)cc1 (stereo unspecified),outcome,[1],inactive
same,outcome,[2],inactive
same,outcome,[3],inactive
same,outcome,[4],inactive
same,outcome,[5],inactive
same,outcome,[6],inactive
same,outcome,[7],inactive
same,outcome,[8],inactive
same,outcome,[9],inactive
same,outcome,[10],inactive
same,outcome,[11],inactive
same,outcome,[12],inactive
same,outcome,[13],inactive
same,outcome,[14],inactive
same,outcome,[15],inactive
same,outcome,[16],inactive
CN(C)C(=O)Nc1cccc(C(F)(F)F)c1,outcome,[1],inactive
same,outcome,[2],inactive
same,outcome,[3],inactive
same,outcome,[17],inactive
same,outcome,[4],inactive
same,outcome,[5],inactive
same,outcome,[18],inactive
same,outcome,[6],inactive
same,outcome,[7],inactive
same,outcome,[8],inactive
same,outcome,[9],inactive
same,outcome,[10],inactive
same,outcome,[11],inactive
same,outcome,[12],inactive
same,outcome,[13],inactive
same,outcome,[14],inactive
same,outcome,[15],inactive
same,outcome,[16],inactive
CCCOc1nn(C(=O)NS(=O)(=O)c2ccccc2C(=O)OC)c(=O)n1C,outcome,[1],inactive
same,outcome,[2],inactive
same,outcome,[3],inactive
same,outcome,[19],inactive
same,outcome,[4],inactive
same,outcome,[5],inactive
same,outcome,[18],inactive
same,AC50,[6],1.32 µM (active)
same,outcome,[7],inactive
same,outcome,[8],inactive
same,outcome,[9],inactive
same,outcome,[10],inactive
same,outcome,[11],inactive
same,outcome,[12],inactive
same,outcome,[13],inactive
same,outcome,[14],inactive
same,outcome,[15],inactive
same,outcome,[16],inactive
CSc1nnc(C(C)(C)C)c(=O)n1N,outcome,[1],inactive
same,outcome,[2],inactive
same,outcome,[3],inactive
same,outcome,[4],inactive
same,outcome,[5],inactive
same,outcome,[6],inactive
same,outcome,[7],inactive
same,outcome,[8],inactive
same,outcome,[9],inactive
same,outcome,[10],inactive
same,outcome,[11],inactive
same,AC50,[12],4.43 µM (active)
same,outcome,[13],inactive
same,outcome,[14],inactive
same,outcome,[15],inactive
same,outcome,[16],inactive
CNc1cnn(-c2cccc(C(F)(F)F)c2)c(=O)c1Cl,outcome,[1],inactive
same,outcome,[2],inactive
same,outcome,[3],inactive
same,outcome,[17],inactive
same,outcome,[4],inactive
same,outcome,[5],inactive
same,outcome,[6],inactive
same,outcome,[7],inactive
same,outcome,[8],inactive
same,outcome,[9],inactive
same,outcome,[10],inactive
same,outcome,[11],inactive
same,outcome,[12],inactive
same,outcome,[13],inactive
same,outcome,[14],inactive
same,outcome,[15],inactive
same,outcome,[16],inactive
CNC(=O)ON=C(SC)C(=O)N(C)C,outcome,[1],inactive
same,outcome,[2],inactive
same,outcome,[3],inactive
same,outcome,[19],inactive
same,outcome,[4],inactive
same,outcome,[5],inactive
same,outcome,[6],inactive
same,outcome,[7],inactive
same,outcome,[8],inactive
same,outcome,[9],inactive
same,outcome,[10],inactive
same,outcome,[11],inactive
same,outcome,[12],inactive
same,outcome,[13],inactive
same,outcome,[14],inactive
same,outcome,[15],inactive
same,outcome,[16],inactive
CCOP(=O)(SC(C)CC)N1CCSC1=O (stereo unspecified),outcome,[1],inactive
same,outcome,[2],inactive
same,outcome,[3],inactive
same,outcome,[4],inactive
same,outcome,[5],inactive
same,outcome,[6],inactive
same,outcome,[7],inactive
same,outcome,[8],inactive
same,outcome,[9],inactive
same,outcome,[10],inactive
same,outcome,[11],inactive
same,outcome,[12],inactive
same,outcome,[13],inactive
same,outcome,[14],inactive
same,outcome,[15],inactive
same,outcome,[16],inactive
